About 83,000 compounds went through this panel and 20% of them were active in at least one assay; those are over-represented in the sample as a whole.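 Testing used 96-well plates and a 48-hour single-concentration exposure. Example: -40 means 40% of the starting cells died.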 A number with no mark means an inactive call. Calls of active or inactive are those of the source. The calls were made as follows: active = growth percent below 10; inactive = the rest.

Among the test systems are HCT-15 colon; HT29 colon; SNB-75 CNS; SNB-19 CNS; U251 CNS; PC-3 prostate; SK-MEL-5 melanoma; UACC-62 melanoma; SK-MEL-28 melanoma; SK-MEL-2 melanoma; EKVX NSCLC; SN12C renal; UO-31 renal; TK-10 renal; ACHN renal; CAKI-1 renal; A498 renal; CCRF-CEM leukemia; MOLT-4 leukemia; LOX IMVI melanoma.
Common to all, as to assay: NCI-60 one-dose screen, 48 h (100 = growth as untreated, 0 = no growth, -100 = all killed)
Holding throughout (settings): 10 µM unless noted

For the compound `O=C(CCc1nnc(-c2c(Cl)cccc2Cl)o1)c1nc2ccccc2[nH]1`, the growth in the assay on HCT-15 colon is 81.5%; with HT29 colon, 9.39% (active); in the assay with SNB-75 CNS, 63.4%; in the assay on SNB-19 CNS, 75.1%; in the assay on U251 CNS, 52.5%; with PC-3 prostate, 53.1%. Also, the growth in the assay with SK-MEL-5 melanoma was 67%; in the assay on UACC-62 melanoma, 42.3%; with SK-MEL-28 melanoma, 82.7%; in the assay with SK-MEL-2 melanoma, 59.4%; in the assay on EKVX NSCLC it was 61%; in the assay on SN12C renal it was 61.2%. For the same compound, the growth is 52.1% in the assay on UO-31 renal; 64% in the assay on TK-10 renal; 81.3% in the assay with ACHN renal; 59.8% in the assay with CAKI-1 renal; 58.4% in the assay with A498 renal; 47.3% in the assay with CCRF-CEM leukemia. The growth with MOLT-4 leukemia was 20.7%.
As to `COc1ccc(/C=N/Nc2cc(=O)[nH]c3ccc(C)cc23)cc1`, the growth in the assay with HCT-15 colon is 87.9%; in the assay on HT29 colon it was 94.7%; with SNB-75 CNS it was 108%; in the assay with SNB-19 CNS, 95.2%; in the assay on U251 CNS, 97.1%; in the assay on PC-3 prostate, 79.1%. In addition, the growth is 69% with SK-MEL-5 melanoma; 89.4% in the assay with UACC-62 melanoma; 91.5% in the assay on LOX IMVI melanoma; 81.7% in the assay on SK-MEL-2 melanoma; 82% with EKVX NSCLC; 88.3% in the assay on SN12C renal. In addition, the growth in the assay with UO-31 renal was 75.7%; with TK-10 renal, 116%; in the assay on ACHN renal, 92.2%; in the assay with CAKI-1 renal, 93.1%; in the assay with A498 renal, 87.8%; in the assay on CCRF-CEM leukemia, 88%. In addition, the growth with MOLT-4 leukemia is 79%.
Regarding `CN(C)CCN1CCN(c2ncccc2C2Nc3ccccc3-n3cccc32)CC1` (centres undefined), the growth is 101% in the assay on HCT-15 colon; 101% in the assay on HT29 colon; 88.3% with SNB-75 CNS; 106% in the assay on SNB-19 CNS; 105% with U251 CNS; 102% in the assay on PC-3 prostate. Besides, the growth with SK-MEL-5 melanoma is 104%; in the assay with UACC-62 melanoma, 105%; in the assay on LOX IMVI melanoma, 99.9%; with SK-MEL-2 melanoma, 124%; with EKVX NSCLC it was 102%; in the assay with SN12C renal, 101%. The growth in the assay with UO-31 renal is 77.8%; in the assay with TK-10 renal it was 103%; in the assay on ACHN renal, 105%; in the assay on CAKI-1 renal, 85.4%; in the assay with A498 renal, 86.7%; in the assay on CCRF-CEM leukemia, 102%. For the same compound, the growth with MOLT-4 leukemia is 98.2%.
Take `O=C(CCOCCNC(=O)COc1ccc2c(c1)OCC(c1ccc(F)cc1)C2=O)NCCCC(O)(P(=O)(O)O)P(=O)(O)O` (centres undefined): the growth in the assay on HCT-15 colon is 98.9%; with HT29 colon, 104%; in the assay with SNB-75 CNS it was 89.6%; in the assay on SNB-19 CNS it was 99.6%; in the assay with U251 CNS it was 107%; with PC-3 prostate it was 102%. In addition, the growth in the assay with SK-MEL-5 melanoma is 101%; with UACC-62 melanoma, 105%; in the assay on SK-MEL-28 melanoma it was 108%; with SK-MEL-2 melanoma, 104%; in the assay on EKVX NSCLC, 94.5%; with SN12C renal, 103%. Besides, the growth in the assay with UO-31 renal is 95.3%; in the assay with TK-10 renal, 114%; in the assay on ACHN renal, 102%; with CAKI-1 renal, 94.7%; with A498 renal it was 89%; in the assay on CCRF-CEM leukemia, 96.7%. In addition, in the assay with MOLT-4 leukemia, the growth is 99.3%.
As for `COC(=O)c1ccc2[nH]c(O)c(C(=Nc3ccc(N(C)C(=O)CN4CCN(C)CC4)cc3)c3ccccc3)c2c1`, the growth with HCT-15 colon is 12.3%; in the assay with HT29 colon, 21.3%; in the assay with SNB-75 CNS it was -4.83% (active); with SNB-19 CNS, 42.6%; in the assay with U251 CNS, 31.4%; in the assay with PC-3 prostate it was 36.3%. Further, the growth is 38.3% with SK-MEL-5 melanoma; 74.6% in the assay on UACC-62 melanoma; 16.3% in the assay with LOX IMVI melanoma; 54% in the assay on EKVX NSCLC; 17.6% in the assay with SN12C renal; 16% with UO-31 renal. In addition, the growth in the assay on TK-10 renal is 51.6%; in the assay on ACHN renal, 7.31% (active); in the assay on A498 renal, -35.9% (active); with CCRF-CEM leukemia, 10.7%.
On to `OC(COc1ccccc1Cl)CN1CCN(c2cccc(Cl)c2)CC1` (centres undefined), for which the growth with HCT-15 colon was 97.2%; in the assay with HT29 colon, 99.2%; in the assay on SNB-75 CNS it was 104%; with SNB-19 CNS it was 97.6%; in the assay with U251 CNS it was 97.6%; in the assay with PC-3 prostate, 84.4%. Besides, the growth with SK-MEL-5 melanoma is 102%; in the assay with UACC-62 melanoma it was 98.5%; with LOX IMVI melanoma it was 91.6%; in the assay with SK-MEL-2 melanoma, 106%; in the assay on EKVX NSCLC it was 119%; in the assay with SN12C renal, 104%. For the same compound, the growth is 83.1% with UO-31 renal; 107% in the assay on TK-10 renal; 101% in the assay on ACHN renal; 99.1% with CAKI-1 renal; 108% in the assay on A498 renal; 113% with CCRF-CEM leukemia. Moreover, in the assay with MOLT-4 leukemia, the growth was 107%.
Consider `COc1ccc2cc(C(C)C(=O)Nc3ccc(-c4n[nH]c(=S)n4C4CCCCC4)cc3)ccc2c1` (centres undefined), for which the growth with HCT-15 colon is 54.3%; with HT29 colon, 85.1%; in the assay on SNB-75 CNS, 67%; in the assay on SNB-19 CNS it was 80%; in the assay on U251 CNS, 56.8%; in the assay with PC-3 prostate, 39.2%. The growth in the assay on SK-MEL-5 melanoma was 67.5%; in the assay on UACC-62 melanoma it was 58.3%; in the assay on SK-MEL-28 melanoma, 75.6%; with SK-MEL-2 melanoma, 77%; in the assay on EKVX NSCLC, 70.5%; in the assay with SN12C renal, 73.4%. In addition, the growth is -79.3% (active) in the assay on UO-31 renal; 95.9% in the assay with TK-10 renal; 73.4% in the assay with ACHN renal; 44.7% in the assay with CAKI-1 renal; 77.3% in the assay with A498 renal; 64.4% in the assay with CCRF-CEM leukemia. Besides, the growth with MOLT-4 leukemia is 55.9%.
Consider `O=c1cc(SCc2ccccc2)nc[nH]1`, for which the growth with HCT-15 colon is 105%; with HT29 colon it was 109%; in the assay on SNB-75 CNS, 93.7%; in the assay with SNB-19 CNS, 107%; in the assay on U251 CNS it was 107%; with PC-3 prostate, 97.7%. In addition, the growth with SK-MEL-5 melanoma was 113%; with UACC-62 melanoma, 108%; in the assay with SK-MEL-28 melanoma, 133%; with SK-MEL-2 melanoma, 111%; in the assay with EKVX NSCLC it was 94.9%; with SN12C renal it was 120%. Also, the growth was 103% in the assay with UO-31 renal; 108% with TK-10 renal; 108% in the assay on ACHN renal; 85.6% in the assay on CAKI-1 renal; 113% with A498 renal; 98.5% in the assay with CCRF-CEM leukemia. Further, the growth in the assay with MOLT-4 leukemia was 89.4%.

The values are drawn from PubChem BioAssay (NCI).
